# The other results are listed elsewhere or left out. Active and inactive are the calls of the source. Cut-off read from the data, not from the text of the source, unless noted: active = response below about 74% or above about 130%; inactive = in between.
# How the values were obtained:
# [1] = target: Regulator of G-protein signaling 16 (Homo sapiens) (UniProt O15492); assay: small molecules altering RGS protein interactions with GNAO1 – biochemical, multiplexed beads, flow cytometry, RGS4/7/8/16/19, primary screen (AID 1504; call rule not given here;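 note: fluorescently labeled Galpha-o bound to GDP with aluminium fluoride binding biotinylated RGS beads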); details: multiplexed bead flow cytometry, measured here: RGS16 interaction, at 10 µM
# [2] = target: Regulator of G-protein signaling 19 (Homo sapiens) (UniProt P49795); assay: as above; details: multiplexed bead flow cytometry, measured here: RGS19 interaction, at 10 µM
# [3] = target: Regulator of G-protein signaling 4 (Homo sapiens) + Guanine nucleotide-binding protein G(o) subunit alpha (Homo sapiens) (UniProt P49798+P09471); assay: as above; details: multiplexed bead flow cytometry, at 10 µM
# Regulator of G-protein signaling 4 (Homo sapiens) + Guanine nucleotide-binding protein G(o) subunit alpha (Homo sapiens), sequence (P09471 whole entry, looked up): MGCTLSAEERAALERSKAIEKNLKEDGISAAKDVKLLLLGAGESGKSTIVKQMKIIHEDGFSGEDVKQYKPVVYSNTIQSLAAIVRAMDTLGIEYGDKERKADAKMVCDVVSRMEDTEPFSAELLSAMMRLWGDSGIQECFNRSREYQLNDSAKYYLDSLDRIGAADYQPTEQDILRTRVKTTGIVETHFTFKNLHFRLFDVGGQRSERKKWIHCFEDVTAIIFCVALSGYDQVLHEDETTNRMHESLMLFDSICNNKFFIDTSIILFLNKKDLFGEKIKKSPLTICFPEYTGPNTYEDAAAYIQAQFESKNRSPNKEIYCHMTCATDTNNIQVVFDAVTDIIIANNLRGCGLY
# Regulator of G-protein signaling 4 (Homo sapiens) + Guanine nucleotide-binding protein G(o) subunit alpha (Homo sapiens), sequence (P49798 whole entry, looked up): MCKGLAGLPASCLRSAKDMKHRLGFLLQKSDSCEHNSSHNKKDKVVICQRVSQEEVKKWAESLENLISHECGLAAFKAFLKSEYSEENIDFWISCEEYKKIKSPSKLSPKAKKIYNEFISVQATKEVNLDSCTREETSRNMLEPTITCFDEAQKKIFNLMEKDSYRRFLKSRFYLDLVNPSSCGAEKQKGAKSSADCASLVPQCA
# [4] = target: Regulator of G-protein signaling 7 (Homo sapiens) (UniProt P49802); assay: as above; details: multiplexed bead flow cytometry, measured here: RGS7 interaction, at 10 µM
# [5] = target: Regulator of G-protein signaling 8 (Homo sapiens) (UniProt P57771); assay: as above; details: multiplexed bead flow cytometry, measured here: RGS8 interaction, at 10 µM
# [6] = interference with biotin-avidin bead interaction – biochemical, flow cytometry, bead-based, counter-screen for RGS protein interaction modulators (AID 1783;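 active = inhibition above 50%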;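 note: median green fluorescence of gated singlet beads compared with DMSO control wells; 0% = DMSO wells and 100% = complete loss of bead fluorescence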); details: streptavidin beads, fluorescein-biotin binding; at 10 µM, stronger effect = higher value
# [7] = target: Guanine nucleotide-binding protein G(o) subunit alpha (Homo sapiens) (UniProt P09471); assay: retest of RGS8-Galphao interaction hits – biochemical, multiplexed bead flow cytometry, single concentration, confirmation (AID 1836; in the data active = binding response below about 72% or above about 130%; inactive = in between;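 note: Galphao activated as GDP AlF4 complex before binding bead RGS8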); details: bead-based flow cytometry RGS8-Galphao binding, fluorescence; at 10 µM; actives lie on both sides
# Guanine nucleotide-binding protein G(o) subunit alpha (Homo sapiens), sequence (P09471 whole entry, looked up): as the sequence (P09471 whole entry, looked up) above
# [8] = target: Guanine nucleotide-binding protein G(o) subunit alpha (Homo sapiens) (UniProt P09471); assay: retest of RGS7-Galphao interaction hits – biochemical, multiplexed bead flow cytometry, single concentration, confirmation (AID 1837; in the data active = response below about 75% or above about 130%; inactive = in between;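 note: fluorescent Galphao activated with GDP and aluminum fluoride binding bead-coupled RGS7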); details: bead-based flow cytometry RGS7-Galphao binding; at 10 µM; actives lie on both sides
# [9] = target: Regulator of G-protein signaling 16 (Homo sapiens) + Guanine nucleotide-binding protein G(o) subunit alpha (Homo sapiens) (UniProt O15492+P09471); assay: RGS16 and Galphao interaction regulators – biochemical, single concentration, multiplexed bead flow cytometry, confirmation (AID 1838); details: bead-based flow cytometry, at 10 µM, actives lie on both sides;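 note: Galphao activated as the GDP aluminium fluoride complex binding bead-coupled RGS16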
# Regulator of G-protein signaling 16 (Homo sapiens) + Guanine nucleotide-binding protein G(o) subunit alpha (Homo sapiens), sequence (O15492 whole entry, looked up): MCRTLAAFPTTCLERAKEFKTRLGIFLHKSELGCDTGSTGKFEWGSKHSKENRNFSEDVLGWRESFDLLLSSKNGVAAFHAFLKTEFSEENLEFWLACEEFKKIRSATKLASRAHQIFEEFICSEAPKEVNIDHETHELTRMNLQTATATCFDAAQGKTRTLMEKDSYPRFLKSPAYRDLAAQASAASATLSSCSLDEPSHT
# Regulator of G-protein signaling 16 (Homo sapiens) + Guanine nucleotide-binding protein G(o) subunit alpha (Homo sapiens), sequence (P09471 whole entry, looked up): as the sequence (P09471 whole entry, looked up) above
# [10] = target: Guanine nucleotide-binding protein G(o) subunit alpha (Homo sapiens) (UniProt P09471); assay: RGS4 and Galphao interaction regulators – biochemical, single concentration, multiplexed bead flow cytometry, confirmation (AID 1840; in the data active = binding response below about 74% or above about 130%; inactive = in between); details: at 10 µM, actives lie on both sides
# [11] = target: Guanine nucleotide-binding protein G(o) subunit alpha (Homo sapiens) + Regulator of G-protein signaling 19 (Homo sapiens) (UniProt P09471+P49795); assay: RGS19 interaction with Gαo, hit retest – biochemical, single point, multiplexed bead flow cytometry, confirmation (AID 1841; in the data active = response below about 50% or above about 160%; inactive = in between;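 note: 100% = no compound control and 0% = blank background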); details: bead-based flow cytometry RGS19-Galphao binding; at 10 µM; actives lie on both sides
# Guanine nucleotide-binding protein G(o) subunit alpha (Homo sapiens) + Regulator of G-protein signaling 19 (Homo sapiens), sequence (P09471 whole entry, looked up): as above
# Guanine nucleotide-binding protein G(o) subunit alpha (Homo sapiens) + Regulator of G-protein signaling 19 (Homo sapiens), sequence (P49795 whole entry, looked up): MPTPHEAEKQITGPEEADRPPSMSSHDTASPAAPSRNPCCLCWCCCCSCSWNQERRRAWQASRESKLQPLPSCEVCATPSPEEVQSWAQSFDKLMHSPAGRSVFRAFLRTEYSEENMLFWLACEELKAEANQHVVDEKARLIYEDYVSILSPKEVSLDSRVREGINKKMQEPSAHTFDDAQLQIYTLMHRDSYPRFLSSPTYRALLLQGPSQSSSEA
# [12] = yeast TOR reporter LAP4-GFP level changes – cell-based, second cherry pick, flow cytometry, confirmation (AID 2621;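 active = GFP signal as percent of the solvent control above about 150%, meaning raised reporter expression, limit read from the data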;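 note: ratio of well median GFP fluorescence to plate DMSO mean so 100% = DMSO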); details: S. cerevisiae LAP4-GFP strain, 3 h, at 10 µM, stronger effect = higher value
# [13] = TOR pathway reporter MEP2-GFP, hit retest – S. cerevisiae, flow cytometry GFP, second cherry picks, confirmation (AID 2622;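 active = GFP signal above 150% of the solvent control wells, that is a rise of more than half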;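 note: median channel GFP fluorescence of all gated yeast cells per well; ratio of median GFP to plate DMSO average so 100% = DMSO level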); details: S. cerevisiae MEP2-GFP strain, 3 h, at 10 µM, stronger effect = higher value
# [14] = retest of hits on RPL19A-GFP strain – cell-based, S. cerevisiae, flow cytometry, second cherry pick, confirmation (AID 2623;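 active = under 65% GFP response relative to DMSO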;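 note: median GFP channel fluorescence per well over the all cells gate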); details: 3 h, at 10 µM, stronger effect = lower value, 100% means same as DMSO wells
# [15] = yeast TOR pathway CIT2-GFP reporter modulation – flow cytometry, second cherry pick, single plex, confirmation (AID 2624;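 active = GFP response vs DMSO above about 150%, limit read from the data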;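 note: median green fluorescence per well over all gated yeast cells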); details: S. cerevisiae CIT2-GFP strain, 3 h, at 10 µM, stronger effect = higher value, DMSO control wells read 100%
# [16] = yeast AGP1-GFP fluorescence change, single-dose confirmation – cell-based, flow cytometry, S. cerevisiae, cherry pick set 2 (AID 2643;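 active = over 150 percent of DMSO response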;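 note: median GFP channel fluorescence over all cells without mother daughter split; sample median GFP divided by mean DMSO control so 100% equals DMSO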); details: S. cerevisiae AGP1-GFP strain, 3 h, at 10 µM, stronger effect = higher value
Compound,RGS16–Galpha-o binding response [1] [%],RGS19–Galpha-o binding response [2] [%],RGS4–Galpha-o binding response [3],RGS7–Galpha-o binding response [4] [%],RGS8–Galpha-o binding response [5] [%],inhibition [6],binding response (% of control) [7],response (percent of control binding) [8],response (% of control binding) [9],binding response (% of control) [10],response (percent of control binding) [11],GFP response vs DMSO [12],GFP response vs DMSO [13],GFP response vs DMSO [14],GFP response vs DMSO [15],percent response vs DMSO [16]
CSc1ccc(CN2C(=O)NC3(CCCCCC3)C2=O)cc1,99.1,1890,106% (active),219,97.9,-1.7% (inactive),96.3% (inactive),94.7% (inactive),96.5% (inactive),97.1% (inactive),108% (inactive),,,,,
O=c1[nH]c2ccccc2s1,23,148,88.6% (active),88.2,79,-0.3% (inactive),103% (inactive),102% (inactive),101% (inactive),102% (inactive),99.2% (inactive),,,,,
CCOC(=O)C1Sc2[nH]c(=O)sc2C(c2ccc(Cl)cc2)C1C(=O)OCC (stereo unspecified),-39.2,128,,-17.7,7.38,,,,,,,,,,,
COCCNC(=S)N/N=C/c1c(C)[nH]c2ccccc12,153,993,,142,105,0.1% (inactive),105% (inactive),212% [activator] (active),134% [activator] (active),161% [activator] (active),225% (active),,,,,
Fc1cc(F)c2nc(Nc3nc4c(F)cccc4s3)sc2c1,192,-2.22,110% (active),112,122,0% (inactive),103% (inactive),103% (inactive),103% (inactive),103% (inactive),107% (inactive),,,,,
O=C(CSc1ccc2nnc(-c3ccccc3)n2n1)N1CCCc2ccccc21,413,-1120,,207,112,2% (inactive),104% (inactive),101% (inactive),101% (inactive),103% (inactive),108% (inactive),,,,,
CCC(=O)N1CCC(C(N)=O)(N2CCCCC2)CC1,417,90.3,133% (active),161,163,2% (inactive),93.5% (inactive),90.7% (inactive),94.8% (inactive),94.8% (inactive),88.3% (inactive),99% (inactive),102% (inactive),99.8% (inactive),104% (inactive),99.4% (inactive)
Cc1ccc(N2C(=O)C3C(c4ccccc4)(C2=O)C3(c2ccccc2)c2ccccc2)cc1 (stereo unspecified),13.2,310,,14.4,23.3,-0.7% (inactive),91.8% (inactive),60.8% (active),80.2% (inactive),68.2% (active),75.7% (inactive),,,,,
Cc1cc(C)nc(/N=C2\NC(=O)CC(C(=O)O)N2c2ccc(Cl)cc2Cl)n1 (stereo unspecified),99.8,104,117% (active),170,107,0.1% (inactive),102% (inactive),101% (inactive),102% (inactive),102% (inactive),101% (inactive),,,,,
C=CCn1c(Cn2nnc3ccccc32)nnc1SCC(=O)N/N=C/c1cc(Br)cc(OC)c1O,-35.2,144,,-19.4,5.17,,,,,,,,,,,
CCN(CC)CCOc1ccc2c(c1)C(=NNC(=O)c1ccccn1)c1cc(OCCN(CC)CC)ccc1-2,203,146,,216,154,,,,,,,,,,,
CCCC(=O)n1nc(-c2ccccc2)nc1N,14.9,-92.7,,23.4,20.9,,,,,,,,,,,
COC(=O)c1ccccc1OCC(=O)N1CCN(c2ccc(Cl)cc2)CC1,461,7560,,290,132,,,,,,,,,,,
COc1cc(C(=O)Nc2cc(C(F)(F)F)ccc2N2CCOCC2)ccc1O,9.57,135,79.2% (active),84.8,70.4,0.3% (inactive),104% (inactive),102% (inactive),98.8% (inactive),97.9% (inactive),86.5% (inactive),,,,,
N#Cc1nc(COc2ccc(-c3ccccc3)cc2)oc1NCc1cccnc1,0,78.7,,202,167,6.8% (inactive),156% [activator] (active),517% [activator] (active),364% [activator] (active),376% [activator] (active),565% (active),,,,,
COc1cc(C2/C(=C(\O)c3ccc4c(c3)CC(C)O4)C(=O)C(=O)N2Cc2ccco2)ccc1O (stereo unspecified),-10.7,178,,17.7,12.8,1.5% (inactive),106% (inactive),110% (inactive),109% (inactive),106% (inactive),106% (inactive),,,,,
O=C(NCc1ccc(F)cc1)C1CCC(CNc2c(N3CCOCC3)c(=O)c2=O)CC1 (stereo unspecified),3.97,357,,-657,8.33,0% (inactive),101% (inactive),100% (inactive),98.7% (inactive),101% (inactive),98.1% (inactive),,,,,
CN1CCN(C(CNS(=O)(=O)c2cccs2)c2cccnc2)CC1 (stereo unspecified),-5.62,168,,-9.98,10.6,,,,,,,,,,,
COc1ccc(-c2nn(-c3ccccc3)cc2C(=O)Nc2nccs2)cc1OC,24.6,172,90.3% (active),102,75,-2.4% (inactive),102% (inactive),99.8% (inactive),103% (inactive),101% (inactive),112% (inactive),,,,,

# — PubChem BioAssay
